Sampled rows, rich in hits. Any-hit rate of the full collection: about 1.7%.
LYP act: activators of human LYP (PTPN22) phosphatase; activation, % at 2 µM; Q9Y2R2; AID 697; recombinant LYP, DiFMUP fluorescence; 0 = plate median, 100 = signal doubled; 96,000 tested, 0.11% active;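 active = activation at 2 µM above a set limit, the mean plus 5 SD, cut at about 37% in these data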
sEH act: increases human soluble epoxide hydrolase activity; AID 717; activation, % at 2 µM; P34913; 91,000 tested, 0.04% active; purified human sEH enzymatic activity, activator screen; in the data active = activation above about 37%
Target sequence (P34913 whole entry, looked up): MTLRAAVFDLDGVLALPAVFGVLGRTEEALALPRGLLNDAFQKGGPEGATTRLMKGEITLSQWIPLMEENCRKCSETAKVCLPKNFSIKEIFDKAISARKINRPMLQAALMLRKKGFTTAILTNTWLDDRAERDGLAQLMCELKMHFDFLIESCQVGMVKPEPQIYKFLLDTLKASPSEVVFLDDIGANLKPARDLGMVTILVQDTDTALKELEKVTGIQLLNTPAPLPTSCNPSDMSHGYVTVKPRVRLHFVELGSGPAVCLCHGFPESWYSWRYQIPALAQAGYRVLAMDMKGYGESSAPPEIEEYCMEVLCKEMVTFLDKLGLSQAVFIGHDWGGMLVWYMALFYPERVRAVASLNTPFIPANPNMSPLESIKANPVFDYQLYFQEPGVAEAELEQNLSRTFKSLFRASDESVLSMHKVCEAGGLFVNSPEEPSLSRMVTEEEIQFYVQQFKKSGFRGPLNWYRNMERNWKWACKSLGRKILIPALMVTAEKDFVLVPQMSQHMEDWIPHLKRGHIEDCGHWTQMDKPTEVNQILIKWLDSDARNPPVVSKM
Measles CPE: protection of cells from measles virus; Measles virus-infected cells, CPE protection, absorbance; protection (pct of control), % at 4 µM; 140,000 tested, 1.5% active; AID 841; in the data active = protection mostly above about 24%, no sharp cut-off; inactive = mostly below about 26%
PTPN22 inh 2: LYP (human) phosphatase inhibition; recombinant LYP catalytic domain, DiFMUP fluorescence; Q9Y2R2; inhibition, % at 2 µM; 96,000 tested, 0.21% active;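 active = inhibition at 2 µM at or above a set limit, the screen mean plus 3 SD, cut at about 24% in these data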;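 also: 0% = DMSO with enzyme and 100% = enzyme fully blocked by orthovanadate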
sEH inh: inhibitors of human soluble epoxide hydrolase; P34913; 91,000 tested, 0.34% active; inhibition, % at 2 µM; recombinant human sEH enzymatic activity assay; AID 707; in the data active = inhibition above about 80%
Numbers without * were called inactive; / = not tested or not shown.

SMILES	LYP act	sEH act	Measles CPE	PTPN22 inh 2	sEH inh
O=C(CN1C(=O)c2ccccc2C1=O)Nc1cccc([N+](=O)[O-])c1	/	/	2	/	/
CN(C)CCSc1nnc2sc3ccccc3n12	1	-6	8	-2	6
O=C(Nc1ncc(Cc2ccc(SC(F)F)cc2)s1)c1ccc(OC(F)F)cc1	/	/	1	/	/
COc1ccc(O[C@H]2C=C[C@@H](c3ccccc3)O[C@@H]2COC(=O)CC/C(C)=N/OC[C@@H](O)[C@H]2O[C@@H]3OC(C)(C)O[C@@H]3[C@H]2O)cc1	/	/	5	/	/
CCOC(=O)c1c(/N=C/C2=C(O)CC(C)(C)CC2=O)sc(C)c1C	/	/	52*	/	/
C/C(O)=c1/ccc2cccc3nc(C)nc1c23	8	7	113*	-8	-7
C/C(Cn1nnc([N+](=O)[O-])n1)=N\NC(=O)c1ccccc1Cl	6	-1	50*	-3	4
COC(=O)C1CCN(C(c2cc(OC)c(OC)c(OC)c2)c2sc3nc(C)nn3c2O)CC1 (stereo unspecified)	/	/	34*	/	/
CC(O)c1nc2ccccc2n1CCOc1ccccc1 (stereo unspecified)	-4	5	38*	2	-4
COc1ccc(C(=O)/C=C/N(C)C)cc1	-6	-9	16	9	8
COC(=O)CSc1nnc(CNS(=O)(=O)c2ccc(Cl)cc2)n1C	-5	-18	37*	6	17
Cc1cc(C(=O)CSc2nc3ccccc3o2)c(C)n1CC1CCCO1 (stereo unspecified)	-5	-4	6	1	5
CC(=O)Nc1ccc(-c2nnc(SCc3ccccc3C#N)n2C)cc1	-8	0	24*	6	2
CCOC(=O)c1ccc(Nc2nc(=O)c3cccnc3s2)cc1	-10	8	71*	13	-6
CCOc1ccc(OCC)c(N=c2oc3c(C)ncc(CO)c3cc2C(N)=O)c1	4	-4	50*	-6	5
Cc1ccc(S(=O)(=O)/N=C2/NC(=O)/C(=C/c3ccc(Br)o3)S2)cc1	/	/	25*	/	/
CCN(CC)S(=O)(=O)c1ccc(N=Cc2c(C)c(C#N)c(=O)n(C)c2O)cc1	/	/	16	/	/
CCCCNC(=O)CSc1nc2ccccc2c(=O)n1CCNC(C)=O	11	6	3	-8	-6
CCCCNc1nc2ccccc2[nH]1	4	15	20	0	-16
CCCNc1cc(=O)n(C)c(=O)n1C	-26	-1	10	25*	1
N#Cc1cc(C(=O)c2ccccc2OCC(=O)Nc2ccccc2)cn(C2CCCCC2)c1=O	/	/	12	/	/
CCOC(=O)c1nn(-c2ccc(F)cc2)c(C)c1C(C)=O	-12	18	46*	13	-14
COC(=O)C(C)Sc1ncnc2c1c(-c1ccccc1)cn2-c1ccc(OC)cc1 (stereo unspecified)	/	/	3	/	/
CN1CCN(C(=O)c2ccccc2NC(=O)c2cccs2)CC1	-3	20	45*	3	-20
O=C(COC(=O)c1cccnc1Nc1cccc(C(F)(F)F)c1)NCc1ccc2c(c1)OCO2	-12	/	5	10	/
SMILES	LYP act	sEH act	Measles CPE	PTPN22 inh 2	sEH inh
CCOCCCNc1nc2ccccc2[nH]1	-14	-7	46*	16	6
COc1ccc(C(=O)c2sc3nc(-c4ccccc4)ccc3c2N)cc1OC	-23	11	7	25*	-10
COCCN(C(=O)CNC(=O)c1ccco1)C(C(=O)NC1CCCC1)c1cccs1 (stereo unspecified)	1	-14	13	-4	15
Cc1ccc(C(=O)NNC(=O)CSc2nnc3c(n2)[nH]c2ccc(F)cc23)cc1	-28	-5	19	30*	4
CCOC(=O)c1cccc(Nc2nc(-c3cccnc3)nc3ccccc23)c1	-5	-5	29*	8	7
O=C(NC1CCCC1)C(c1ccccn1)N(C(=O)c1csnn1)C1CCCCC1 (stereo unspecified)	-8	1	3	5	-2
O=C(c1ccccc1Nc1ccc(SC(F)F)cc1)N1CCCCCC1	0	11	3	6	-11
Cn1c(=O)n(-c2ccccc2)c(=O)c2c3c(sc21)COC(C)(C)C3	-9	17	18*	9	-17
CC(=O)c1ccc(NS(=O)(=O)c2cccc(C)c2)cc1	4	-8	41*	-4	10
CCOC(=O)C(Cc1ccccc1)C(=O)Nc1cccc2ccccc12 (stereo unspecified)	/	/	7	/	/
CCn1cc(C(=O)NC2CCC(C)CC2)c(=O)c2cc(S(=O)(=O)N3CCCCC3)ccc21 (stereo unspecified)	-3	-72	91*	2	72
COc1ccc(-c2csc(-c3cc4ccccc4oc3=N)n2)cc1	/	/	3	/	/
O=C(NCc1ccccc1)c1cccc(NC(=O)c2ccco2)c1	-7	-2	4	8	5
CCOC(=O)C1C(c2cc(OC)c(O)c(OC)c2)NC(=S)NC1(O)C(F)(F)F (stereo unspecified)	/	/	36*	/	/
COc1ccc(OCCSc2nnc(Cc3cccc4ccccc34)n2N)cc1	/	/	8	/	/
COc1ccccc1C1(CC(=O)O)CCOC(C)(C)C1 (stereo unspecified)	-1	-2	33*	1	5
CC1(C)CC(CC(=O)O)(c2ccc(F)cc2)CCO1 (stereo unspecified)	-8	6	8	4	-2
S=C(NCc1ccccc1)NCc1ccc(CNC(=S)NCc2ccccc2)cc1	/	/	20	/	/
N#Cc1c(-c2ccco2)c2c([nH]c1=S)CCCC2	/	/	8	/	/
CN1CCn2c1nc(N1CCOCC1)nc2=O	-33	-6	10	31*	6
Cc1cccc(Oc2nc(CN3CCOCC3)nc3sc4c(c23)CCCC4)c1	/	/	8	/	/
Cc1ccccc1NC(=O)c1ccc(-n2cncn2)nc1	0	-4	11	3	6
O=C(Nc1ccc2c(c1)OCO2)c1cccc2c1C(=O)N(Cc1cccnc1)C2	/	/	8	/	/
CNC(=O)c1ccc(OCc2ccccc2)c(OC)c1	-14	11	76*	11	-10
CC1CCCN(CC(=O)Nc2cccc([N+](=O)[O-])c2)C1 (stereo unspecified)	/	/	32*	/	/
SMILES	LYP act	sEH act	Measles CPE	PTPN22 inh 2	sEH inh
COc1ccc(/C=N/NC(=O)c2ccc(COc3ccccc3Cl)o2)cc1	0	-84	12	4	84*
COc1ccc(/C(C)=N/NC(=O)c2ccc(CSc3cccc4cccnc34)cc2)cc1OC	-6	-13	70*	8	15
O=C(NCCc1ccccc1)c1cccnc1N1CCCCCC1	0	11	36*	4	-10
Cc1oc(-c2ccccc2Cl)nc1CSCC(=O)N1CCCC1	3	/	44*	-5	/
C[C@@]1([C@@H](NC(=O)c2cccs2)c2ccc(-c3ccccc3)cc2)C[C@H]1C1CCCCC1	/	/	27	/	/
CC(=O)N1CCC(=NNC(=O)c2cccs2)CC1	/	/	6	/	/
CCCC(=O)Nc1ccc(NC(=O)c2ccco2)cn1	-6	-7	36	3	7
O=C(O)c1cccc2c1C(=O)N(Cc1ccncc1)C2	-4	-3	72*	3	2
Cc1ccccc1C(=O)N1CCc2cc(-c3nc(NC(=O)Cc4ccc5c(c4)OCO5)sc3C)ccc21	/	/	62*	/	/
